From PubChem BioAssay AID1942 (Johns Hopkins Ion Channel Center, 2009)
Among all 2,400 compounds or so, about 580 (24%) were called active. Only a sample is shown. A number with no mark means an inactive call.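 How the source made its calls: active means activity change at or above the mean plus 3 SD of buffer wells without dofetilide, per plate; inactive means the rest.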

The molecules below were run against Potassium voltage-gated channel subfamily KQT member 2 (Rattus norvegicus) (UniProt O88943) (assay: KCNQ2 potentiation in CHO cells – cell-based, FluxOR thallium flux, counter-screen for hERG block protector project, confirmation (AID 1942;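 further: normalized value minus buffer-control mean plus three SD of buffer wells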)). Conditions: FluxOR thallium flux fluorescence, at 10 µM, stronger effect = higher value.
Potassium voltage-gated channel subfamily KQT member 2 (Rattus norvegicus), sequence (O88943 whole entry, looked up): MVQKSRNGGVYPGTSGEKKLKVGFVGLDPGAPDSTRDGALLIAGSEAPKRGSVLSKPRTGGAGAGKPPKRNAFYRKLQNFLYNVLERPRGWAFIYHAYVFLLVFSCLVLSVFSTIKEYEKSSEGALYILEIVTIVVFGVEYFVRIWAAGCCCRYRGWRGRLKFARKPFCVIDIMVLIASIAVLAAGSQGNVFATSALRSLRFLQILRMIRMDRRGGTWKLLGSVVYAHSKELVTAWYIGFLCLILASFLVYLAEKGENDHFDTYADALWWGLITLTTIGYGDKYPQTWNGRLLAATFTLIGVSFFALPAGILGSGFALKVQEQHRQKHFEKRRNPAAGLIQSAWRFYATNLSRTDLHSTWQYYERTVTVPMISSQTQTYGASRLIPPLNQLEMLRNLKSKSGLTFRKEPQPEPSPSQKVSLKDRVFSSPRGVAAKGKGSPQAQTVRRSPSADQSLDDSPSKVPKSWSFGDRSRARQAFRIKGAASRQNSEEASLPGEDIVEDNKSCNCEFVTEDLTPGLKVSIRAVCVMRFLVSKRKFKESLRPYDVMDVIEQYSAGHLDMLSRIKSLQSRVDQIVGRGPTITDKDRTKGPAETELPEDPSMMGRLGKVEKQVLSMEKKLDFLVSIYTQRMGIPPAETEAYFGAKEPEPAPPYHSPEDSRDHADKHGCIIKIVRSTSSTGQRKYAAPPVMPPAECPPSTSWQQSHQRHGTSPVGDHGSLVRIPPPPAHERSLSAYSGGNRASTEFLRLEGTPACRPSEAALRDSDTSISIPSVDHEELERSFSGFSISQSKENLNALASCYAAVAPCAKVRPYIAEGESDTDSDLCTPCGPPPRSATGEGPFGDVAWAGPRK

| SMILES | activity change, less the hit threshold |
| --- | --- |
| COc1cccc(C2C3=C(N=c4s/c(=C\c5ccc(OCC(=O)O)cc5)c(=O)n42)c2ccccc2CC3)c1 (stereo not drawn) | -38.5% |
| CCN1C(=O)/C(=C/c2ccc(C)s2)NC1=S | 36.1% (active) |
| Cc1ccc(C)c(Cn2c(O)c(N=NC(=S)Nc3ccccc3F)c3ccccc32)c1 | -11.3% |
| COC(=O)Oc1ccc(/C=C/C(=O)OC(C)C)cc1OC(=O)OC | 3% (active) |
| CC(=O)Nc1ccc(S(=O)(=O)N2CCC(C(=O)O)CC2)cc1 | -26.7% |
| O=C(COC(=O)c1ccc(Br)o1)NC1CCCCC1 | -6% |
| CCC(=O)Nc1cc(-c2nnc(OC)c3ccccc23)ccc1N1CCOCC1 | -7.7% |
| CCCN1Cc2cccc(C(=O)NCc3cccs3)c2C1=O | -23.8% |
| CC1CCN(C(=S)NC(=O)c2cccs2)CC1 | 2.2% (active) |
| CC(C)C(=O)Nc1c(-c2ccccc2F)c(=O)c2ccccc2n1C | -21.5% |
| Cc1cccc(N(C(=O)c2csnn2)C(C(=O)NCc2ccccc2)c2ccncc2)c1 (stereo not drawn) | -10.4% |
| S=c1nc[nH]c2c1sc1nc(N3CCOCC3)c3c(c12)CCCC3 | 43.5% (active) |
| COC(=O)c1sc(NC(=S)NC(=O)c2ccccc2C)nc1C | 26.5% (active) |
| CCOC(=O)c1sc2nc(C)nc(SCC(=O)N(C)C3CCS(=O)(=O)C3)c2c1C (stereo not drawn) | -0.6% |
| Oc1c(Br)cc(Br)cc1C=Nc1cccc2ncccc12 | 30.9% (active) |
| Cc1cc(NC(=O)Cn2c(=O)n(Cc3ccccc3)c(=O)c3ccccc32)no1 | -19.9% |
| NC(=O)Cn1c2[n+](c3ccccc31)CC(O)CS2 (stereo not drawn) | -19.2% |
| Nc1nc(Br)c2c(F)cccc2c1-c1ccc(Cl)cc1 | -21.1% |
| S=c1nc(-c2ccc(Br)cc2)[nH]c2ccccc12 | 100% (active) |
| CCSc1nc2c(sc3ccccc32)c(=O)n1C(C)C | 30.9% (active) |
| Cc1cc([N+](=O)[O-])nn1CC(=O)Nc1ccc(Cl)cn1 | -1.2% |
| S=c1[nH]cc(Cc2ccccc2)s1 | 1.4% (active) |
| COc1ccc(N2CC(C(=O)OCC(=O)Nc3ccccc3C)CC2=O)cc1 (stereo not drawn) | -5.6% |
| CC1CCCCC1NC(=S)NC(=O)c1sc2ccccc2c1Cl (stereo not drawn) | -10% |
| O=C(Nc1ncc(Br)s1)C(Cc1ccccc1)n1cccc1 (stereo not drawn) | -5.9% |

| SMILES | activity change, less the hit threshold |
| --- | --- |
| Cc1cccc(N=Cc2cc(Br)cc(Cl)c2O)c1 | 30.4% (active) |
| c1ccc(Cn2ncc3c(N4CCN(C(c5ccccc5)c5ccccc5)CC4)ncnc32)cc1 | -29.3% |
| Cc1ccc(C(C)NC(=O)C2CCCC2)cc1C (stereo not drawn) | 37.3% (active) |
| CC(C)(C)n1nnnc1C(c1cc2cc3c(cc2[nH]c1=O)OCCO3)N1CCSCC1 (stereo not drawn) | -17.4% |
| Nc1ccc2nc(-c3cccs3)[nH]c2c1 | -8.8% |
| CC(C)Oc1cc(S(=O)(=O)N2CCCCC2)ccc1N | -15.7% |
| CCc1ccc(NC(=O)C(=O)NNC(=O)c2cccc(OC)c2)cc1 | 62.3% (active) |
| CN(C)C(=O)c1cc(C(=O)c2ccc(Cl)cc2Cl)c[nH]1 | -14.9% |
| CCSc1nc(=S)cc(C)[nH]1 | 48.7% (active) |
| COC(=O)c1ccc(NC(=S)NC(=O)c2cc(-c3ccccc3)nc3ccccc23)cc1 | 1.1% (active) |
| O=[N+]([O-])c1cccnc1Sc1n[nH]c(-c2ccc(Cl)cc2)n1 | -16.6% |
| CCOC(=O)C(=CNc1cc(C)ccc1[N+](=O)[O-])C(=O)OCC | -8.6% |
| O=C(CCNS(=O)(=O)c1ccc(Cl)cc1)OCC(=O)N1CCN(C(=O)c2ccco2)CC1 | -17.9% |
| C/C(=N\Nc1nc(C)c(C)s1)c1ccc([N+](=O)[O-])cc1 | 17% (active) |
| O=C(NC(=S)N1CCN(c2ccc(Cl)cc2[N+](=O)[O-])CC1)c1cccs1 | 2.3% (active) |
| Cc1cc(SC#N)cc(C)c1NC(=O)CCl | 19.1% (active) |
| COCCNC(=O)C1CCN(S(=O)(=O)N2CCC3(CC2)OCCO3)CC1 | -21.8% |
| O=S(=O)(Nc1cccc(-n2cnnn2)c1)c1ccc(Cl)nc1 | -9% |
| Cc1cc(C)cc(OCc2nnc(SCC(=O)Nc3ccccc3)o2)c1 | -16.8% |
| COc1ccc(NC(=O)C(=O)NNC(=O)c2ccc(Cl)cc2Cl)cc1 | -7.7% |
| S=c1[nH]nc(Cc2ccc(Br)cc2)n1/N=C/c1ccc(Cl)cc1 | -13.3% |
| O=C(NC(=S)Nc1ccccn1)c1cc(-c2ccccc2)nc2ccccc12 | -12% |
| Cc1cccc(NC(=S)NC(=O)c2cc(-c3ccccc3)nc3ccccc23)c1 | -14.7% |
| O=C(CCc1nc(-c2ccccc2)no1)N1CCCC1 | -20.7% |
| Cc1cc(NC(C)C)n2c(nc3ccccc32)c1C#N | -21.5% |

| SMILES | activity change, less the hit threshold |
| --- | --- |
| O=C(NC(=S)Nc1ccccc1N1CCCC1)c1ccco1 | 11.2% (active) |
| CC(Oc1ccc(Cl)cc1Cl)C(=O)Nc1cccnc1 (stereo not drawn) | -25.1% |
| CCOC(=O)c1c(C)oc2cc(Br)c(OC)cc12 | -14.7% |
| O=C1N2CCSC2=NC1(NS(=O)(=O)c1ccccc1)C(F)(F)F (stereo not drawn) | -12% |
| CC(C)(C)SCCNC(=O)CN1C(=O)c2ccccc2S1(=O)=O | -13.2% |
| O=C(O)c1ccccc1NC(=O)c1cc2ccccc2oc1=O | -5.1% |
| S=c1nc(C2CCCCC2)[nH]c2ccccc12 | 4.1% (active) |
| COc1ccc(C(=O)CC(=O)C(=O)Nc2ccc(Cl)cc2)cc1 | -2.1% |
| COc1ccc(-n2c(=S)[nH]c3ccccc3c2=S)cc1 | -7.3% |
| CCOC(=O)c1sc(NC(=S)NC(=O)c2ccco2)nc1C | 4.8% (active) |
| O=C(CSc1nc(-c2ccccc2)nc2ccc(F)cc12)Nc1cccc(C(=O)O)c1 | -4.9% |
| CC(=O)c1c(C)nc(C)nc1NC(=O)C(C)C | -17.2% |
| CC(=O)n1nc(-c2ccncc2)nc1SCC(=O)Nc1cccc(Cl)c1 | -21.7% |
| CCOC(=O)c1sc2nc(C)[nH]c(=S)c2c1C | 4.9% (active) |
| CN(Cc1ccsc1)C(=O)CCc1nnc(Cc2c[nH]c3ccccc23)o1 | -10.9% |
| O=C(O)CCCN1C(=O)C2C3c4ccccc4C(c4ccccc43)[C@@H]2C1=O (stereo partly drawn) | -24.6% |
| COc1ccc(C(=O)NC2CC3CCCC(C2)N3Cc2ccccc2)cc1 (stereo not drawn) | -27.5% |
| CCN1C(=O)/C(=C\c2ccc(-c3cccc(C(=O)OC)c3)o2)SC1=Nc1ccc(C(=O)O)cc1 | -22.8% |
| CN(C)c1oc(-c2ccccc2)nc1C#N | -16.2% |
| CC1=CC(=O)C(C(C)C)=CC1=NC(=O)c1ccc(C)cc1 | -15.5% |
| O=C(O)c1cc(-c2cccc([N+](=O)[O-])c2)n[nH]1 | -19.6% |
| O=C(NC(=S)N1CCN(C/C=C/c2ccccc2)CC1)c1ccc(Cl)nc1 | 7.4% (active) |
| Cc1ccc(NC(=O)CN2C(=O)S/C(=C\c3cccn3-c3cccc(C(=O)O)c3)C2=O)c(C)c1 | -17.1% |
| CC12CCC(C(=O)OC3CCCCC3)(OC1=O)C2(C)C (stereo not drawn) | -26.6% |
| CCCCN(C(=O)CC1CCCC1)c1c(N)n(CC(C)C)c(=O)[nH]c1=O | -9.9% |

| SMILES | activity change, less the hit threshold |
| --- | --- |
| CCCn1c(SCC(=O)Nc2nc(-c3ccc(OC)cc3)cs2)nc2c1c(=O)n(C)c(=O)n2C | -16.4% |
| COc1cc(OC)cc(C(=O)OCC(=O)N(C)c2ccccc2)c1 | -28% |
| O=C1CC(c2ccccc2)c2cccc(F)c21 (stereo not drawn) | -11.3% |
| CCOC(=O)C(=CNc1cc(C)ccn1)C(=O)OCC | -11.3% |
| O=C(NNC(=O)c1ccc(Cl)cc1Cl)c1cnccn1 | -19.5% |
| O=c1[nH]c(SCc2cccc(Cl)c2)nc2ccccc12 | -14.1% |
| CN(CC(=O)Nc1ccc(Cl)cc1)C(=O)c1cccc(S(=O)(=O)NCc2ccccc2)c1 | -17.3% |
| CC(=O)/C=C1/C(=O)Nc2ccccc21 | -27.4% |
| CCc1ccc2nc(NC(=O)c3cc(C)on3)sc2c1 | -6.5% |
| CCC1(c2ccccc2)NC(=S)N(c2ccc(C)c(C)c2)N1 (stereo not drawn) | 111% (active) |
| CC(=O)c1ccc(S(=O)(=O)NCc2ccc(C(=O)N(C)CC(=O)Nc3cccc(F)c3)cc2)cc1 | -9.1% |
| CCCCN(CCCC)C(=S)NC(=O)c1ccccc1Cl | 89.6% (active) |
| CSc1nc2c(c(=O)[nH]1)C(c1ccc(Br)cc1)CC(=O)N2 (stereo not drawn) | -18.9% |
| COc1ccc2c(c1)O[C@@H](c1cccc(C(F)(F)F)c1)[C@H](OC(=O)NCCc1ccc(OC)c(OC)c1)C2=O | -11% |
| CNC(=O)CSc1nnc(-c2ccco2)n1-c1ccc(C)cc1 | -16.3% |
| CCOC(=O)c1c(O)c2ccccc2n(C)c1=O | -10.3% |
| COc1cccc(CN=c2c([N+](=O)[O-])nn(-c3ccccc3C)n2O)c1 | -19.6% |
| Cc1cc(C)c(S(=O)(=O)c2ccccc2)c(OC(=O)c2c(F)cccc2Cl)n1 | -22% |
| Cc1cc(C)n(-c2nc(NCCCN(C)C)c3c4c(sc3n2)CCCC4)n1 | -15.9% |
| O=[N+]([O-])c1ccc(O)c2ncccc12 | 22.1% (active) |
| Cc1ccc(C(=O)NC2CCC(C)CC2)o1 (stereo not drawn) | -20.7% |
| CCN(CC)C(=S)NC(=O)c1ccc(Cl)cc1Cl | 9% (active) |
| O=C(CSCc1cnn(-c2ccccc2)c1-n1cccc1)NCc1cccnc1 | -9% |
